Rows were chosen to be rich in hits. Some 19% of all compounds tested hit in one or more screens of this group.
HepG2 tox: kills HepG2 cells in TGF-b inhibitor counter-screen; HepG2 CAGA-GFP viability, ATP luminescence, 18 h; Potency, µM (top dose mostly 46.1 µM), for inactives: top-dose activity change, negative = cytotoxicity, hits mostly cytotoxic; hit rate 0.76% among 410,000; AID 588856; further: potency means the concentration at half of the fitted maximal effect
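CellTiter-Glo luminescence gave cytotoxicity after 18 hours at 37 degrees C. The cells were HepG2 CAGA-GFP in 1% FBS DMEM, stimulated with 500 pg/mL TGF-beta after compound addition. %Activity was normalised to no-cell wells (complete cell-killing) and DMSO (no toxicity), and curves were fitted and classified.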
IL1B secr inh: blocks inflammasome-driven IL-1 beta release. hit rate 4.7% among 360,000. AID 743279. THP-1 LPS/ATP IL-1B secretion, AlphaLISA, 16 h; stronger effect = lower value. activity change, % at 57.5 µM; in the data active means activity change below about -50%; inconclusive means mostly about -30% to -49%; further: on the % scale 0 is the no-effect control and ±100 the full control effect
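Secreted IL-1B measured by AlphaLISA bead assay after 16 h compound exposure of THP-1 cells; compounds (final up to 57.5 uM) added 1 h before LPS (250 ng/mL) and ATP (1.25 mM) stimulation; lower signal means less secretion.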
DT40 TDP1 CPT: growth inhibition of DT40 Tdp1-/-;hTDP1 cells with camptothecin (screen for TDP1 inhibitors). chicken DT40 Tdp1-/-;hTDP1 cells + 20 nM CPT, ATP luminescence, 48 h. Potency, µM (highest dose often 46.2 µM), without a hit: at the highest dose activity change, negative = growth inhibition, usual class: inhibitors. hit rate 12% among 420,000; further: potency means the concentration at half of the fitted maximal effect; on the % scale 0 is the no-effect control and ±100 the full control effect; nearly all actives have a fitted effect of over 55% in size
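Chicken DT40 Tdp1-/- cells complemented with human TDP1, 400 cells/well, exposed to compounds plus 20 nM camptothecin for at least 48 h at 37 C; viability read as ATP content by CellTiter-Glo luminescence.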
TGFb SMAD3 inh: inhibitors of TGF-b signaling; Potency, µM (top dose mostly 46.1 µM), without a hit: top-dose activity, negative = inhibition, hits mostly inhibitors; HepG2 CAGA-GFP TGF-b/SMAD3 reporter, GFP fluorescence, 18 h; TGF-beta stimulated, 500 pg/mL final; hit rate 1.2% among 410,000; AID 588855; further: potency means the concentration at half of the fitted maximal effect; on the % scale 0 is the no-effect control and ±100 the full control effect; nearly all actives have a fitted effect of over 65% in size
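HEPG2 CAGA-GFP cells (1000/well, DMEM with 1% FBS) were pre-incubated 2 h at 37 degrees C, given compound by pin tool, then stimulated with TGF-beta at 500 pg/mL final for 18 h before per-cell GFP fluorescence imaging.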
DT40 TDP1 no CPT: qHTS for Inhibitors of human tyrosyl-DNA phosphodiesterase 1 (TDP1): qHTS in cells in absence of CPT; DT40 Tdp1-/- hTDP1 cells, no CPT, ATP luminescence, 48 h; Potency, µM (top dose mostly 46.2 µM), inactives show top-dose activity change, negative = growth inhibition, most hits filed as inhibitors; hit rate 15% among 420,000; AID 686978, 2013; further: potency means the concentration at half of the fitted maximal effect; on the % scale 0 is the no-effect control and ±100 the full control effect; nearly all actives have a fitted effect of over 55% in size
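Camptothecin absent (DMSO only). Human TDP1-complemented DT40 knockout cells, 400 cells/well, 37 °C for minimum 48 hr; ATP measured via CellTiter-Glo, 30 min dark incubation, luminescence.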
ASM inhibitor: human S-ASM enzyme inhibition; P17405; placental ASM, HMU-PC fluorogenic substrate, 60 min; Potency, µM (doses to about 57.5 µM), for inactives: top-dose activity change, negative = inhibition, most hits filed as inhibitors; hit rate 0.006% among 340,000; AID 504937; further: potency means the concentration at half of the fitted maximal effect
Target sequence (P17405 47-631 limits assumed): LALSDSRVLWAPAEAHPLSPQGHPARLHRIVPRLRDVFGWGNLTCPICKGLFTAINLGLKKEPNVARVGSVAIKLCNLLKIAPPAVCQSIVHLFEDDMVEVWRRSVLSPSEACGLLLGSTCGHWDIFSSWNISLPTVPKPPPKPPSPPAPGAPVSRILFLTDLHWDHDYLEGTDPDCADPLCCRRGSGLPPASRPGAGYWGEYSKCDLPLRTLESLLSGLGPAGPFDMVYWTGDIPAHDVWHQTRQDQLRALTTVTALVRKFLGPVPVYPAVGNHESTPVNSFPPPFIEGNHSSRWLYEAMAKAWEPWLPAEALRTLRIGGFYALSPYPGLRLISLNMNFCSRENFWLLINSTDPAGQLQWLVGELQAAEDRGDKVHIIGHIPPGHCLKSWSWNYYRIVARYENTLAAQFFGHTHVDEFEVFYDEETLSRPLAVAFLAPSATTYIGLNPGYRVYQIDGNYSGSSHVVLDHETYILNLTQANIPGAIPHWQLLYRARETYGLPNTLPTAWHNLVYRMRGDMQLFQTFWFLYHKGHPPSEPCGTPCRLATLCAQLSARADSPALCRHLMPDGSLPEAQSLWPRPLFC
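Fluorogenic HMU-PC substrate (9 uM final) is turned over by placental ASM in 60 min at 37 C after a 10 min compound preincubation. Reaction ended by alkaline stop (pH 10), with fluorescence read at 386/447 nm.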
* marks the source's active call; other numbers are inactive results; i = inactive; ? = inconclusive; . = no result shown. Unless noted, the call rests on the fitted dose curve; in most records, active means well fitted curve in the direction sought with a large enough effect; inconclusive means small, poorly fitted or top-dose-only effect, or another doubt; inactive means no such curve, though single readings can be large; an effect the other way counts as inactive or inconclusive.

SMILES | HepG2 tox | IL1B secr inh | DT40 TDP1 CPT | TGFb SMAD3 inh | DT40 TDP1 no CPT | ASM inhibitor
CCCCNC(=O)C1(C)CCCCN1C(=O)c1cc(C#N)cs1 (configuration not stated) | -8.1% | 29.2 | 0.2% | 12.2% | -2.8% | .
COc1ccccc1C(=O)Nc1c(-c2ccccc2)nc2ccccn12 | -1.3% | -9.3 | 23.1µM* | 11.8% | ? | 0.2%
COc1ccc(-c2ccc3c(N)c(C(=O)NC(C)C)sc3n2)cc1OC | -28.6% | . | -24.6% | -7.8% | 16.4µM* | 279.3%
O=C(Nc1ccccc1)c1sccc1Oc1ccc([N+](=O)[O-])cc1F | -18.4% | -10.8 | 20.6µM* | -7.3% | 20.6µM* | -6.2%
COc1cc(SC)ccc1C(=O)NCCOc1ccc(F)cc1 | 2.8% | -6.5 | ? | -2.8% | 16.4µM* | 0.4%
Cc1ccc(C(=O)CSC2=C(C#N)C(c3ccco3)C3=C(CCCC3=O)N2)cc1 (configuration not stated) | 3.3% | 0.0 | 3.26µM* | -0.4% | 3.26µM* | 5.9%
CCCCNC(=O)CNC(=O)c1nn(-c2ccc(OC)c(OC)c2)c(=O)c2ccccc12 | -2.1% | 2.3 | -23.7% | 5.6% | ? | .
CC1(C)CC(=O)C/C(=N/NC(=O)COc2ccc(Cl)cc2Cl)C1 | -17.6% | -17.9 | -4.6% | 7.0% | -9.0% | -2.6%
C/C(=N\NC(=O)CNC(=O)C(c1ccccc1)c1ccccc1)c1ccc(C(C)(C)C)cc1 | 10.2% | 7.4 | 16.4µM* | -0.4% | 16.4µM* | -0.2%
Cc1cc(S(=O)(=O)N2CCOCC2)ccc1OCC(=O)NCC1CCCO1 (configuration not stated) | -9.7% | -18.1 | -6.1% | -2.8% | -10.5% | 15.0%
O=C(Nc1ccccc1C(=O)O)C1=NN=CC1 | 5.2% | 7.5 | -3.9% | -1.4% | -1.9% | 0.4%
Cc1cnn(C(=S)NCC2CCCO2)c1 (configuration not stated) | -2.6% | -27.8 | -5.0% | -7.8% | -1.9% | 6.9%
CCCOc1ccccc1N/C(=N\S(=O)(=O)c1ccc(C)cc1)Nc1nc(C)cc(C)n1 | -11.9% | 13.3 | ? | -22.0% | 14.6µM* | 0.6%
COc1ccc(C2c3c(n(C)c4ccccc34)C(=O)N2CC(=O)Nc2ccc(C)c(Cl)c2)cc1 (configuration not stated) | -21.9% | . | ? | -23.4% | ? | .
OC(COc1ccccc1)CN1C2=NCCCN2c2ccccc21 (configuration not stated) | 2.3% | -14.5 | ? | 25.0% | 10.3µM* | -3.1%
CN(C(=O)CSc1nc2ccc(NC(=O)c3cccs3)cc2s1)c1ccccc1 | -19.9% | . | 23.1µM* | -6.9% | 16.4µM* | .
COc1ccccc1Cn1c(C)c(C(=O)NCc2cccc(C)c2)sc1=O | -24.1% | ? | ? | -14.5% | -13.8% | .
S=C(c1ccc(N2CCCC2)c(Br)c1)N1CCCCC1 | -34.7% | -14.3 | 20.6µM* | -26.0% | 23.1µM* | -0.5%
CN(C)Cc1c(O)c(Cl)cc2c3c(c(=O)oc12)CCCC3 | -6.5% | 21.3 | ? | -5.1% | 14.6µM* | i
COc1cccc(NC(=O)CCS(=O)(=O)c2cc3c(cc2Cl)NC(=O)CO3)c1 | -1.0% | 0.8 | -8.4% | 3.1% | 16.2% | -0.3%
Nc1ncnc2c1ncn2[C@@H]1O[C@H](CNCC#Cc2ccccc2)[C@@H](O)[C@H]1O | -22.9% | ? | ? | 13.5% | ? | 9.6%
O=C(Nc1ccc(Cl)c(C(F)(F)F)c1)[C@@H]1CC=C[C@@H]2CCN(Cc3ccc(Cl)c(Cl)c3)C(=O)[C@@H]21 | -7.8% | -0.5 | ? | ? | ? | -10.3%
O=C(Cc1ccc(Cl)cc1)Nc1ccccc1N1CCN(C(=O)c2ccccc2)CC1 | -43.3% | ? | ? | ? | 20.6µM* | -3.3%
Cc1cc(NC(c2cccnc2)c2c(C)[nH]c3ccccc23)no1 (configuration not stated) | -54.5% | 5.5 | ? | ? | ? | 5.9%
Cc1ccc(CNC(=O)c2cccc3c2C(=O)c2ccc(N4CCCCC4)cc2S3(=O)=O)cc1 | -34.9% | 12.7 | 29.1µM* | 1.7% | ? | -17.6%
SMILES | HepG2 tox | IL1B secr inh | DT40 TDP1 CPT | TGFb SMAD3 inh | DT40 TDP1 no CPT | ASM inhibitor
CC(C)(C)OC(=O)N1CCC(c2c(C(=O)NCCN3CCOCC3)cnn2-c2cccc(Cl)c2)CC1 | -23.5% | . | ? | -30.9% | ? | .
COc1ccc2c(CNCc3cccs3)c(C(=O)O)n(Cc3ccc(C)cc3)c2c1 | 14.1% | . | -4.7% | 0.0% | -15.3% | .
COC(=O)Nc1ccc(SCC(=O)c2ccc(Cl)cc2)cc1 | -25.8% | -61.9* | ? | -16.6% | ? | -0.6%
COc1ccc(NC(=O)CSC2=C(C#N)C(c3ccco3)C3=C(CCCC3=O)N2)c(OC)c1 (configuration not stated) | -66.4% | -29.1 | 1.1% | -5.4% | 1.6% | 13.1%
COc1ccccc1NS(=O)(=O)c1ccc(C(=O)NCC(c2ccc(F)cc2)N2CCOCC2)cc1 (configuration not stated) | 1.2% | 17.2 | ? | 16.2% | -42.7% | -1.2%
NNC(=O)c1oc2nc(-c3ccc(Cl)cc3)cc(-c3ccccc3)c2c1N | -15.3% | -81.9* | ? | -4.6% | -28.9% | 136.6%
CCc1ccc(-n2c(=O)c3c4c(sc3n(Cc3ccccc3C#N)c2=O)CCC4)cc1 | 0.7% | . | -11.6% | 0.0% | -7.2% | .
COc1cccc(C2C(C(=O)Nc3cccnc3)=C(C)Nc3nc(SCc4ccccc4)nn32)c1 (configuration not stated) | -4.3% | . | -14.2% | 0.4% | -4.2% | .
